PME-1 primary = blocks human protein phosphatase methylesterase 1; recombinant PME-1, FP-Rh probe fluorescence polarization; inhibition, % at 5.9 µM; 320,000 tested, 0.53% active;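 active = inhibition above the campaign mean of all compounds plus 3 SD, cut at about 26% in these data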;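 note: competitive labeling of PME-1 active site by serine hydrolase directed probe; inhibitors block probe labeling so polarization falls and inhibition rises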
Target sequence (Q9Y570 whole entry, looked up): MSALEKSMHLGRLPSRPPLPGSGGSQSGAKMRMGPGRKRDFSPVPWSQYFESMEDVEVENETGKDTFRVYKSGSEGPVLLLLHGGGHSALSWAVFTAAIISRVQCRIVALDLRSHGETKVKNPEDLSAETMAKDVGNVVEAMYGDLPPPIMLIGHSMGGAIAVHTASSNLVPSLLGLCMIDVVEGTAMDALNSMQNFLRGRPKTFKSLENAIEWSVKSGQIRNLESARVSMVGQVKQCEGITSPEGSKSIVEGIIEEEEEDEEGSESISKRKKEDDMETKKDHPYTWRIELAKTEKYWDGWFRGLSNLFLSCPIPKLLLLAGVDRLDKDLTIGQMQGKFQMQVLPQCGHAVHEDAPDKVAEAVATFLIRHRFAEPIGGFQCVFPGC
PREPL inhibitor = human PREPL enzyme inhibition. inhibition, % at 5.96 µM. recombinant PREPL, fluorescence polarization activity-based probe. 320,000 tested, 0.68% active
Fam108B counter = blocks mouse Fam108B hydrolase in RBBP9 counter-screen. recombinant Fam108B, FP-Rh probe fluorescence polarization. 300,000 tested, 0.33% active. inhibition, % at 9.51 µM. AID 1947;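 active = inhibition above the screen mean inhibition plus 3 SD, computed separately per campaign, cut at about 18% in these data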;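 note: inhibitors lower polarization as less probe binds the enzyme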
GSTO1 counter = blocks human GSTO1 in RBBP9 counter-screen; P78417; recombinant GSTO1, activity-based probe fluorescence polarization; inhibition, % at 5.96 µM; 300,000 tested, 1.1% active;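 active = inhibition above the campaign mean inhibition plus 3 SD, cut at about 35% in these data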
LYPLA1 counter = LYPLA1 (human) inhibition in PME1 counter-screen; O75608; recombinant LYPLA1, FP-Rh probe fluorescence polarization; inhibition, % at 5.9 µM; 320,000 tested, 0.16% active;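 active = inhibition above the mean of all tested compounds plus 3 SD, set per campaign, cut at about 14% in these data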;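 note: inhibitors block serine hydrolase probe labeling of LYPLA1 so polarization falls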
LYPLA2 inh = blocks human lysophospholipase 2, a PME1 counter-screen; inhibition, % at 5.9 µM; AID 2177; 320,000 tested, 0.38% active; recombinant LYPLA2, FP-Rh probe fluorescence polarization;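 active = inhibition above the screen-wide mean plus 3 SD, limit set per campaign, cut at about 26% in these data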
PREPL inh cf = human PREPL inhibition, confirmation; shares compounds with PREPL inhibitor; recombinant PREPL, fluorescence polarization activity probe; inhibition, % at 5.96 µM; 2,000 tested, 67% active; AID 2803
Numbers stand for hits; 0 = inactive; - = no result given. Most compounds without a hit are left out; they make up all but 2% or so of the library. Cut-off read from the data, not from the text of the source, unless noted: active = inhibition above about 43%; inactive = the rest.

SMILES	PME-1 primary	PREPL inhibitor	Fam108B counter	GSTO1 counter	LYPLA1 counter	LYPLA2 inh	PREPL inh cf
CCOC(=O)c1ccc2ncc(C(=O)OCC)c(Nc3ccc(N4CCOCC4)cc3)c2c1	0	45	0	0	0	0	0
O=C(Nc1ccc2c(c1)OCO2)[C@@H]1[C@@H]2C(=O)N(C3CCCCC3)C(=O)[C@@H]2C2c3ccccc3C=CN21 (some centres undefined)	0	0	0	0	0	0	-
CC(=O)N1CCN(c2ccc(NCc3ccc(C)s3)cc2)CC1	0	54	0	0	0	0	0
CCOc1ccc(CCNC(=O)c2ccc3c(=O)[nH]c4c(C(=O)NC(C)C)sc(=S)n4c3c2)cc1	0	55.4	0	0	0	0	78.5
C#CCOCCOCCOCCNc1nc(N2CCN(C(=O)[C@H](Cc3ccc(O)cc3)n3cc([C@@H](N)C(C)CC)nn3)CC2)nc(N2CCN(C(=O)[C@H](Cc3cc4ccccc4[nH]3)n3cc([C@@H](N)C(C)CC)nn3)CC2)n1 (some centres undefined)	0	47	0	0	0	0	0
CCNC(=O)/C(C#N)=C/c1c(N2CCN(c3ccc(OC)cc3)CC2)nc2c(C)cccn2c1=O	0	55	0	0	0	0	49
CC1=Nc2cccc3cccc(c23)N1	0	45	0	0	0	0	0
COc1cccc2sc(Nc3nnc(-c4ccccc4Cl)o3)nc12	0	0	0	0	0	0	-
N#CC1=C(N)C(C#N)(C#N)C(c2cccnc2)C2CC(c3ccccc3)CC=C12 (centres undefined)	53.8	44.1	0	0	0	0	0
COc1ccc(-c2[nH]nc3c2C(c2ccoc2)C(C#N)=C(N)O3)cc1 (centres undefined)	0	0	0	0	0	0	-
O=C(C[C@H]1C/C=C\C[C@H](NC(=O)OCC2c3ccccc3-c3ccccc32)C(=O)OC[C@@H]2CCCN2C1=O)NCCO	-	0	-	-	-	-	-
N#Cc1cccc(NC(=O)CSc2nnc(C3CC3)n2C2CC2)c1	0	76	-	-	0	0	0
O=C(COc1ccc(F)c(Cl)c1)Nc1ccc(N2CCOCC2)cc1	-	56.1	-	-	-	-	54.8
CC1Cc2cc(S(=O)(=O)N3CCN(c4ccc(Cl)cc4)CC3)ccc2N1C(=O)C1CC1 (centres undefined)	0	0	0	0	0	0	-
CC(C)CCNC(=O)CCn1c(=S)oc2ccccc21	0	0	0	0	0	0	-
NC(=O)C1CC(=O)N(c2ccc(OCc3ccc(Cl)cc3Cl)cc2)C1 (centres undefined)	0	47	0	0	0	0	0
Nc1cc(F)ccc1N1CCCCCC1	0	43.2	0	0	0	0	0
O=C(NCCc1c[nH]c2ccccc12)C(=O)NCC(c1ccco1)N1CCN(c2ccccc2)CC1 (centres undefined)	0	45.6	0	0	0	0	0
Fc1ccc(CNc2ccc(N3CCN(Cc4ccccc4)CC3)cc2)cc1	0	46	0	0	0	0	0
O=C(c1cc(COc2ccc(F)c(F)c2)on1)N1CCN(C2CCCCC2)C(=O)C1	0	0	0	0	0	0	-
COCCNC(=O)/C(C#N)=C/c1c(N2CCN(c3ccc(OC)cc3)CC2)nc2c(C)cccn2c1=O	0	54	0	0	0	0	49
O=c1c2c3c(sc2nc(NCCO)n1CCc1ccccc1)CCCCC3	0	164	0	0	0	0	0
CCn1cc(C(=O)NCCCN(CC(C)C)CC(C)C)c(=O)c2cc(S(=O)(=O)N3CCOCC3)ccc21	0	0	0	0	0	0	-
C#CCOCCOCCOCCNc1nc(N2CCN(C(=O)[C@H]([C@@H](C)CC)n3cc([C@@H](N)CO)nn3)CC2)nc(N2CCN(C(=O)[C@H](Cc3cc4ccccc4[nH]3)n3cc([C@@H](N)C(C)CC)nn3)CC2)n1 (some centres undefined)	0	48	0	0	0	0	49
Nc1cc(Cl)ccc1N1CCCC1	0	0	0	0	0	0	-
CC(OC(=O)C1=Cc2ccccc2OC1)C(=O)NC(C)(C)C (centres undefined)	0	0	0	0	0	0	-
COc1cccc(/C=N/NC(=O)c2cc3c(OC)cccc3[nH]2)c1OC	0	0	0	0	0	0	-
CC(OC(=O)CN1C(=O)c2ccccc2C1=O)C(=O)NC1CCCCC1C (centres undefined)	0	0	0	0	0	0	-
Oc1ccc(-c2cn3c(n2)SCC3)cc1	0	0	0	0	0	0	-
COc1ccc(NC(=O)NC(C)(C(F)(F)F)C(F)(F)F)cc1	0	0	0	0	0	0	-

Screens as filed in PubChem BioAssay.
